Assay outcomes deposited in PubChem by National Center for Advancing Translational Sciences (NCATS).
This is a sample that favours compounds with a hit; in the whole collection about 3.8% have one here.
KCNH2 WT inh: qHTS for Inhibitors of KCHN2 3.1: Wildtype qHTS. Voltage-gated inwardly rectifying potassium channel KCNH2 (Homo sapiens), Q12809. U2OS, BacMam KCNH2, thallium flux FluxOr; hits give low values. activity change, % at 1.84 µM. actives 0.37% (n = 340,000);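 active = maximum activity change below -70%; inconclusive = maximum activity change between -70% and -50%; inactive = maximum activity change above -50%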; note: % is set by controls: 0 for no effect and ±100 for the full control effect
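U2OS cells were transduced with wild-type KCNH2 virus (2.03 x 10^8 / mL) for 4 h at room temperature, then cultured overnight at 37 C. Thallium flux was read with FluxOr dye. Rate constants were normalized to DMSO controls.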
KCNH2 3.1 inh: qHTS for Inhibitors of KCHN2 3.1: Mutant qHTS; Potassium voltage-gated channel subfamily H member 2, brain isoform KCNH2 3.1 (human); U2OS KCNH2 3.1, thallium flux FluxOr; hits give low values; activity change, % (tested at about 1.8 µM); actives 0.95% (n = 340,000);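 active = maximum activity change below -70%; inconclusive = maximum activity change from -70% to -50%; inactive = maximum activity change above -50%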;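 note: thallium influx rate constant from kinetic fluorescence after stimulation buffer; % is set by controls: 0 for no effect and ±100 for the full control effect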
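We transduce U2OS cells with the mutant 3.1 virus, culture them overnight, load FluxOr with Red40 quencher for 45 min, then add stimulation buffer and read kinetically for 2 min to derive a normalized rate constant.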
PLK1 PBD inh: qHTS for Inhibitors of PLK1-PDB (polo-like kinase 1 - polo-box domain): Primary Screen. Serine/threonine-protein kinase PLK1 (Homo sapiens), P53350. Plk1 PBD binding of FITC phosphopeptide, fluorescence polarization. Potency, µM, without a hit: max response, negative = inhibition, hits mostly inhibitors. actives 2.8% (n = 360,000); note: potency is the fitted concentration of half-maximal effect; series mostly up to about 57 µM; % is set by controls: 0 for no effect and ±100 for the full control effect; nearly all actives have a fitted effect of over 65% in size
VDR inhibitor: Inhibitors of the vitamin D receptor (VDR): qHTS; Vitamin D3 receptor (Homo sapiens), P11473; VDR-SRC2-3 peptide fluorescence polarization, 2 h; Potency, µM, without a hit: max response, negative = inhibition, usual class: inhibitors; actives 0.93% (n = 400,000); note: potency is the fitted concentration of half-maximal effect; % is set by controls: 0 for no effect and ±100 for the full control effect
Target sequence (P11473 whole entry, looked up): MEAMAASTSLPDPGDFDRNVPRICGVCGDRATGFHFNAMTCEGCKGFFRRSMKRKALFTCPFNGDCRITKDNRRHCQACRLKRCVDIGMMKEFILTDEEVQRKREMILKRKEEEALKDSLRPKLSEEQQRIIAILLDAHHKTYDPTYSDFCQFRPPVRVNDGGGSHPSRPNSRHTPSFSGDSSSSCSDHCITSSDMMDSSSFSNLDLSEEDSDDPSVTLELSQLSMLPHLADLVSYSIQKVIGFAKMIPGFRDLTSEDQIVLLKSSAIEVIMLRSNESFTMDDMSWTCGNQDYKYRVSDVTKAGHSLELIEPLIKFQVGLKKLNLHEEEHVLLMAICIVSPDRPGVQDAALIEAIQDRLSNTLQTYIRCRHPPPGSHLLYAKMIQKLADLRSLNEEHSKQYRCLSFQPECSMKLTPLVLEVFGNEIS
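Two reagent solutions held at 4 deg C in the dark were dispensed, compounds pinned at 23 nl, and the mixture incubated 2 h at room temperature. Read-out: fluorescence polarization of VDR–SRC2-3 peptide binding.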
MBNL1-CUG inh: qHTS Assay for Inhibitors of MBNL1-poly(CUG) RNA binding. actives 0.036% (n = 280,000). TR-FRET MBNL1-His/biotin-(CUG)12 binding, 665/545 ratio. Potency, µM (top dose mostly 57.5 µM), without a hit: top-dose activity change, negative = inhibition, most hits filed as inhibitors; active = well fitted inhibition curve with a large enough effect in the signal ratio, with a control signal flat, not every such curve was filed as active; inconclusive = small, poorly fitted or top-dose-only effect, or effect the other way, or a change in a side signal; inactive = no such curve, though single readings can be large or run the other way; the % refers to the signal ratio; note: potency is the fitted concentration of half-maximal effect; % is set by controls: 0 for no effect and ±100 for the full control effect
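Compound titration spanned 92 nM–58 uM against the MBNL1-His/biotin-(CUG)12 complex. After 60 min at room temperature with 5 nM streptavidin-XL665 and 0.055 ng/ul terbium anti-His, ratiometric 665/545 nm emission (Ex 340 nm) normalized to controls.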
CBFb RUNX1 block: qHTS Assay for Compounds Blocking the Interaction Between CBF-beta and RUNX1 for the Treatment of Acute Myeloid Leukemia. Potency, µM (titrated, usually from 59.8 µM), without a hit: top-dose activity, negative = inhibition, usual class: inhibitors. Runt-related transcription factor 1 (Homo sapiens) + Core-binding factor subunit beta …. AlphaScreen CBFb-His/RUNX1-biotin binding, biochemical. 230,000 tested, under 10 active; note: % of control where 0% means no effect
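Interaction loss through any mechanism counts as activity. Pre-formed complex of His-CBF-beta and biotin-RUNX1 (30 nM apiece) is incubated with compound 15 min, then with 50 ng nickel and 50 ng streptavidin beads for 90 min before AlphaScreen detection.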
* = called active by the depositor; ? = inconclusive; . = no result given; ! = not confirmed by another sample; [ ] = another dose, or the depositor's remark. Unless noted, calls come from the whole dose curve; as a rule, active = well fitted curve in the direction sought with a large enough effect; inconclusive = small, poorly fitted or top-dose-only effect, or another doubt; inactive = no such curve, though single readings can be large; an effect the other way counts as inactive or inconclusive.

SMILES	KCNH2 WT inh	KCNH2 3.1 inh	PLK1 PBD inh	VDR inhibitor	MBNL1-CUG inh	CBFb RUNX1 block
CCCSS/C(CCO)=C(/C)N(C=O)Cc1cnc(C)nc1N	.	.	.	25µM*	.	.
CCCOc1ccc(C(=O)NNC(=S)NC(=O)c2cccs2)cc1	-3	34	30µM*	-21%	4%	.
Cc1oc(=O)c(NC(=O)c2ccccc2)cc1C(=O)c1ccccc1	-2	0	-25%	18µM*	5%	-7%
COc1ccc(S(=O)(=O)NC(C)CCc2ccccc2)cc1 (centres undefined)	-3	-8	5.3µM*	?	0%	4%
CCC(=O)Nc1cccc(NC(=S)NC(=O)c2cc3ccccc3o2)c1	-3	-3	27µM*	-30%	3%	-3%
CSc1ccc(CNC(=O)C2CCCN(S(=O)(=O)N(C)c3ccc(F)cc3)C2)cc1 (centres undefined)	.	.	.	11%	.	.
COc1cc(O)cc(OC)c1OC	.	.	.	45µM*	.	.
CCC(C)NC(=O)c1ccc2nc(Cc3ccccc3)oc2c1 (centres undefined)	.	.	.	10%	.	.
COc1ccc(CCNC(=O)CSc2nc(O)cc(=O)[nH]2)cc1OC	-1	-80*	?	-10%	-8%	1%
Cc1ccc2oc(=O)n(Cc3ccccc3Cl)c2c1	.	.	.	3%	.	.
Cc1ccccc1OCC(=O)OCc1cc(=O)n2ccsc2n1	.	.	.	1%	.	.
COc1ccc(NC(=O)CN2CCN(c3ccccc3Cl)CC2)cc1	11	-8	-17%	-1%	-4%	-3%
COc1ccc(CCn2c(=S)[nH]c(=O)c3[nH]cnc32)cc1OC	.	.	.	2%	.	.
CCC(NC(C)C)C(O)c1ccc(O)c(O)c1 (centres undefined)	1	0	-12%	50µM*!	-6%	4%
O=C(CN1C(=O)C(c2ccccc2)Oc2cccnc21)NCc1ccccc1F (centres undefined)	-28	-14	7.5µM*	?	-1%	.
Cc1ccccc1OCC(O)Cn1c(N2CCCCC2)nc2c1c(=O)[nH]c(=O)n2C (centres undefined)	-15	3	-12%	-15%	-6%	.
O=C(CCN1C(=O)C2C3C=CC(C3)C2C1=O)Nc1nccs1 (centres undefined)	-2	3	30µM*	-3%	-2%	7%
Cc1ccccc1NS(=O)(=O)c1ccc(F)cc1	-24	2	1%	-3%	10%	2%
CC(=O)N1CCN(C(=S)c2ccc(Cl)cc2)CC1	-16	27	21µM*	-3%	?	2%
[O-]c1n[n+](-c2ccc(Cl)cc2)cc2ccccc12	-10	4	3.4µM*	?	?	8%
O=C(CCNS(=O)(=O)c1ccc(Br)cc1)NCc1ccc(Cl)cc1	3	-3	27µM*	-9%	-2%	.
CCN1CCCC1CN(Cc1cc2ccc(C)cc2[nH]c1=O)C(=S)Nc1ccc(F)cc1 (centres undefined)	-71*	-85*	-10%	-16%	4%	0%
O=C(c1cccc(C(=O)N(c2ccccn2)C2CCCCC2)c1)N(c1ccccn1)C1CCCCC1	-6	-15	-1%	10%	-3%	1%
O=C(O)/C=C/C(=O)N1CCN(c2ccc(F)cc2)CC1	0	4	19µM*	-6%	8%	-4%
COC(=O)c1c(NC(=O)C2COc3ccccc3O2)sc2c1CCN(C(C)=O)C2 (centres undefined)	-7	18	8%	11%	?	0%
SMILES	KCNH2 WT inh	KCNH2 3.1 inh	PLK1 PBD inh	VDR inhibitor	MBNL1-CUG inh	CBFb RUNX1 block
CC(=O)NCCC(=O)NCc1ccc(F)cc1	3	12	-2%	2%	-2%	4%
CCOc1cc(/C=N\NC(=O)OC(C)(C)C)ccc1OC(=O)c1ccco1	1	-7	21µM*	-17%	4%	7%
Cc1ccc(C(=O)N/C(=C\c2cccs2)C(=O)NCCCN2CCOCC2)cc1	-117*	-49	-12%	-5%	18%	.
CCc1ccc(-c2nc(CS(=O)CC(=O)NC3CCCCCC3)c(C)o2)cc1 (centres undefined)	3	-7	30µM*	11%	4%	.
CCc1ccc(NC(=O)NCC2CCN(Cc3cccc(Cl)c3)CC2)cc1	16	-91*	-16%	-6%	1%	.
O=C(CSc1nc(-c2ccccc2)nc2c1CCCC2)c1ccc(Cl)cc1	.	.	.	-7%	.	.
Cc1nc(N)ncc1Sc1ccccc1	2	8	5%	9%	.	-1%
CC1Sc2ccc(C(=O)NCc3ccccn3)cc2NC1=O (centres undefined)	-8	-2	17µM*	79µM*	.	.
Cc1ccc(C(=O)c2oc3ccccc3c2NC(=O)Cc2coc3c(C)c(C)ccc23)cc1	.	.	.	4%	.	.
CCn1c(=O)c2sccc2n2c(CCC(=O)Nc3cc(C)cc(C)c3)nnc12	.	.	.	-10%	.	.
CCc1ccc(NC(=O)Nc2nnc(N(C)C3CCCCC3)s2)cc1	.	.	.	14%	.	.
O=C(O)CSCCc1ccccn1	-13	3	30µM*	1%	-5%	-4%
Cc1cc(NC(=O)CSc2nnnn2-c2ccccc2)no1	-7	12	-2%	17%	-11%	0%
CCN(C(=O)c1cc2c(Cl)nc3ccc(C)cc3c2s1)c1cc(OC)ccc1OC	.	.	.	-7%	.	.
Cc1cc(C)c(N(Cc2ccccc2)S(=O)(=O)c2ccc(OCCNC(=O)c3cc4ccccc4o3)cc2)c(C(=O)NO)c1	.	.	.	0%	.	-18%
COc1ccc(Cn2c(=O)c3oc4ccccc4c3n(CC(=O)Nc3c(C)cccc3C)c2=O)cc1	.	.	.	12%	.	.
CCCOc1ccc(C(=O)Nc2ccc3nn(-c4ccc(OC)c(Cl)c4)nc3c2)cc1	.	.	.	-14%	.	.
CCOc1ccc(C2C(=O)N(C3CCCCC3)CC(=O)N2Cc2ccc(F)cc2)cc1OC (centres undefined)	.	.	.	5%	.	.
CCOC(=O)C1(CCOc2ccccc2)CCN(Cc2ccc(O)c(OC)c2)CC1	?	-75*	-4%	-2%	-22%	.
